# From ChEMBL document CHEMBL1961873, “Compounds: GSK PKIS; Assays: Nanosyn kinase panel” (2012)
# What was measured:
# [1] = biological target: Calcium/calmodulin-dependent protein kinase type II subunit alpha (Homo sapiens) (UniProt Q9UQM7); details: at 1 µM;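 further: reported value is a mean percent inhibition of CAMK2A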
# [2] = biological target: Calcium/calmodulin-dependent protein kinase type II subunit delta (Homo sapiens) (UniProt Q13557); details: at 0.1 µM
# [3] = biological target: Calcium/calmodulin-dependent protein kinase type II subunit delta (Homo sapiens) (UniProt Q13557); details: at 1 µM
# [4] = biological target: T1, Calcium/calmodulin-dependent protein kinase type IV (Homo sapiens) (UniProt Q16566); details: at 0.1 µM
# T1 sequence (whole entry): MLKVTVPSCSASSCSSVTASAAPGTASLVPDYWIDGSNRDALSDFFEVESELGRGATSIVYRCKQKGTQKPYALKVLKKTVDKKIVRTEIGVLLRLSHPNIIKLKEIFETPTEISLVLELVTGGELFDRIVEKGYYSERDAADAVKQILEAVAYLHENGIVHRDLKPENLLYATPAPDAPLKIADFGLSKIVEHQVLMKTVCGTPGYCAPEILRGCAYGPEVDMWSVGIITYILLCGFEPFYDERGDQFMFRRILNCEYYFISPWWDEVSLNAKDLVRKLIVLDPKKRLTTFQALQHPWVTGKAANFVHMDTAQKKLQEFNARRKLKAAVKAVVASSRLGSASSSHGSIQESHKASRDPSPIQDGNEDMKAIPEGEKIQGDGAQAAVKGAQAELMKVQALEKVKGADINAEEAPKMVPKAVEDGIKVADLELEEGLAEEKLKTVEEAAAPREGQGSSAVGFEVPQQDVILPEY
# [5] = biological target: T1, Calcium/calmodulin-dependent protein kinase type IV (Homo sapiens); details: at 1 µM
# [6] = biological target: T2, Serine/threonine-protein kinase Chk1 (Homo sapiens) (UniProt O14757); details: at 0.1 µM
# T2 sequence (whole entry): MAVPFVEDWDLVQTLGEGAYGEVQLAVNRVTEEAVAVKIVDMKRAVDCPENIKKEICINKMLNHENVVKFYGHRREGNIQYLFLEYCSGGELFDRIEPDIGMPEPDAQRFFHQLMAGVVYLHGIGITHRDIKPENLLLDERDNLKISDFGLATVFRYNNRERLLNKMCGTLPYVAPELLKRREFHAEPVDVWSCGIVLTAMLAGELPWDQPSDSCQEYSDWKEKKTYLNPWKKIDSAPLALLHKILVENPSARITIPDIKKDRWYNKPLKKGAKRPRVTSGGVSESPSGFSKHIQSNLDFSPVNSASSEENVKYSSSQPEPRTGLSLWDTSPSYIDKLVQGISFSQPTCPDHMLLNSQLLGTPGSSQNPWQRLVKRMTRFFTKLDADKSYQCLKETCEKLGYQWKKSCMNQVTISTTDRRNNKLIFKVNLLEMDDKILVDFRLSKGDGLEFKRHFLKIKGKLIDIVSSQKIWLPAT
# [7] = biological target: T2, Serine/threonine-protein kinase Chk1 (Homo sapiens); details: at 1 µM
# [8] = biological target: Serine/threonine-protein kinase Chk2 (Homo sapiens) (UniProt O96017); details: at 0.1 µM
# [9] = biological target: Serine/threonine-protein kinase Chk2 (Homo sapiens) (UniProt O96017); details: at 1 µM
# [10] = biological target: Death-associated protein kinase 1 (Homo sapiens) (UniProt P53355); details: at 0.1 µM
# [11] = biological target: Death-associated protein kinase 1 (Homo sapiens) (UniProt P53355); details: at 1 µM
# [12] = biological target: T3, Serine/threonine-protein kinase DCLK2 (Homo sapiens) (UniProt Q8N568); details: at 0.1 µM
# T3 sequence (whole entry): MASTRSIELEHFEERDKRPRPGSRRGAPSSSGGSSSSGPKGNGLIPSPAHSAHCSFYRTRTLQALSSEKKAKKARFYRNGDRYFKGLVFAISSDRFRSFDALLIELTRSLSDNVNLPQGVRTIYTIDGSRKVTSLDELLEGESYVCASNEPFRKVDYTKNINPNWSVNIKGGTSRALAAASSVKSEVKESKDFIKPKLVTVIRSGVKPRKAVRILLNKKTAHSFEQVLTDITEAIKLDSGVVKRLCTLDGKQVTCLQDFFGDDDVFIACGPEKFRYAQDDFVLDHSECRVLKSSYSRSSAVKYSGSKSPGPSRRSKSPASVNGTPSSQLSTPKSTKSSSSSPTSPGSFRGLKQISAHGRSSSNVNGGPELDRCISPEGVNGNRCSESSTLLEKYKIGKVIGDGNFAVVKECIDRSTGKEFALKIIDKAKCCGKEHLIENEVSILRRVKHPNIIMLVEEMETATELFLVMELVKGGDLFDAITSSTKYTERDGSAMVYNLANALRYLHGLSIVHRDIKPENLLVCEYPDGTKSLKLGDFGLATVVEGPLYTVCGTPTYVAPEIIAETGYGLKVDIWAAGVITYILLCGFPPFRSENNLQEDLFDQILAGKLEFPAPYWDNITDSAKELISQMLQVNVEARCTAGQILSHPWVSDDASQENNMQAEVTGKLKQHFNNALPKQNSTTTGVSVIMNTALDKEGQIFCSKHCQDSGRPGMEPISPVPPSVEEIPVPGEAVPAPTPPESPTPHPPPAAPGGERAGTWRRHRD
# [13] = biological target: T3, Serine/threonine-protein kinase DCLK2 (Homo sapiens); details: at 1 µM
# [14] = biological target: MAP kinase-activated protein kinase 2 (Homo sapiens) (UniProt P49137); details: at 0.1 µM
# [15] = biological target: MAP kinase-activated protein kinase 2 (Homo sapiens) (UniProt P49137); details: at 1 µM
# [16] = biological target: MAP kinase-activated protein kinase 3 (Homo sapiens) (UniProt Q16644); details: at 0.1 µM
# [17] = biological target: MAP kinase-activated protein kinase 3 (Homo sapiens) (UniProt Q16644); details: at 1 µM
# [18] = biological target: Serine/threonine-protein kinase MARK1 (Homo sapiens) (UniProt Q9P0L2); details: at 0.1 µM
# [19] = biological target: Serine/threonine-protein kinase MARK1 (Homo sapiens) (UniProt Q9P0L2); details: at 1 µM
# [20] = biological target: MAP/microtubule affinity-regulating kinase 3 (Homo sapiens) (UniProt P27448); details: at 0.1 µM;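 further: mean percent inhibition of MARK3 kinase activity, measured within the GSK PKIS screening panel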
# Chain of MAP/microtubule affinity-regulating kinase 3 (Homo sapiens) (P27448 whole entry, looked up): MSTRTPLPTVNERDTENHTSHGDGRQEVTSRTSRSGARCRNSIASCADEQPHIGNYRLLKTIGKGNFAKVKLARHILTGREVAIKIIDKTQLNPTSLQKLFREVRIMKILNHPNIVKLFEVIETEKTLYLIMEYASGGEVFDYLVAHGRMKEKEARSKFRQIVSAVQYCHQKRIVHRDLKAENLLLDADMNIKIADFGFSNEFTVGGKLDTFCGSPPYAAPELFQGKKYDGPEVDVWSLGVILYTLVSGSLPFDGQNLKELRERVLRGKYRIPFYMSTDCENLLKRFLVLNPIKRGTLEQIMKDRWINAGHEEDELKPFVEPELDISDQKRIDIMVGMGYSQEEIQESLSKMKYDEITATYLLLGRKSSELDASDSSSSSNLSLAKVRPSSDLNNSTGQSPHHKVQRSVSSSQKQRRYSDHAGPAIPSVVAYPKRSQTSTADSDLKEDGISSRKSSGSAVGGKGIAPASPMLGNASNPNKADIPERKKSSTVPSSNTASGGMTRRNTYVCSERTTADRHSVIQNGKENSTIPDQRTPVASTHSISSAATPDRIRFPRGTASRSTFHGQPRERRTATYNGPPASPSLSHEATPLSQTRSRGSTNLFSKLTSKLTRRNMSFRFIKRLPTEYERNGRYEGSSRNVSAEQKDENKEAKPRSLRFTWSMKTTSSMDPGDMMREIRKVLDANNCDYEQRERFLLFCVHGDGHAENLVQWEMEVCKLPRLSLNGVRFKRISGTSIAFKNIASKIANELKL
# Chain of Serine/threonine-protein kinase MARK1 (Homo sapiens) (Q9P0L2 whole entry, looked up): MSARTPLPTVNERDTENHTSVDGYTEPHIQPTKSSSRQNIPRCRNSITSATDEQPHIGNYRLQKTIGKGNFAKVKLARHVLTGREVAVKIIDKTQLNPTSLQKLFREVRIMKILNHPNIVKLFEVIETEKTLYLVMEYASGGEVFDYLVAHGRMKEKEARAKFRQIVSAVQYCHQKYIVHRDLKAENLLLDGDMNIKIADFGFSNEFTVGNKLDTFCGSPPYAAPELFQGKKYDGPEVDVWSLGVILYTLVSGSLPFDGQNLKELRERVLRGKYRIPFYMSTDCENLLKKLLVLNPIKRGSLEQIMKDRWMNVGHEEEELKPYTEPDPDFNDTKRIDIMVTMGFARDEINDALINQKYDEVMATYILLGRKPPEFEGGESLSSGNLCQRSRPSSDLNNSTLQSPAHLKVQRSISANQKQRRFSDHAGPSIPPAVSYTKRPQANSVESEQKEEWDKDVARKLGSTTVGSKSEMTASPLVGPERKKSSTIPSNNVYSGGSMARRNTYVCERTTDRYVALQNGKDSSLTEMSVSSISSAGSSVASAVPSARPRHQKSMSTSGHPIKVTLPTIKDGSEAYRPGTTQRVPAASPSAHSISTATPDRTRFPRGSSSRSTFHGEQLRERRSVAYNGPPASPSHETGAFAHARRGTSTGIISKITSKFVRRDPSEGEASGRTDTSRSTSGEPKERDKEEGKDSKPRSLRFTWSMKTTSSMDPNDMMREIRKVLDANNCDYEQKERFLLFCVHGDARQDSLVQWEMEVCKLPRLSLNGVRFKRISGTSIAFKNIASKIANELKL
# Chain of Death-associated protein kinase 1 (Homo sapiens) (P53355 whole entry, looked up): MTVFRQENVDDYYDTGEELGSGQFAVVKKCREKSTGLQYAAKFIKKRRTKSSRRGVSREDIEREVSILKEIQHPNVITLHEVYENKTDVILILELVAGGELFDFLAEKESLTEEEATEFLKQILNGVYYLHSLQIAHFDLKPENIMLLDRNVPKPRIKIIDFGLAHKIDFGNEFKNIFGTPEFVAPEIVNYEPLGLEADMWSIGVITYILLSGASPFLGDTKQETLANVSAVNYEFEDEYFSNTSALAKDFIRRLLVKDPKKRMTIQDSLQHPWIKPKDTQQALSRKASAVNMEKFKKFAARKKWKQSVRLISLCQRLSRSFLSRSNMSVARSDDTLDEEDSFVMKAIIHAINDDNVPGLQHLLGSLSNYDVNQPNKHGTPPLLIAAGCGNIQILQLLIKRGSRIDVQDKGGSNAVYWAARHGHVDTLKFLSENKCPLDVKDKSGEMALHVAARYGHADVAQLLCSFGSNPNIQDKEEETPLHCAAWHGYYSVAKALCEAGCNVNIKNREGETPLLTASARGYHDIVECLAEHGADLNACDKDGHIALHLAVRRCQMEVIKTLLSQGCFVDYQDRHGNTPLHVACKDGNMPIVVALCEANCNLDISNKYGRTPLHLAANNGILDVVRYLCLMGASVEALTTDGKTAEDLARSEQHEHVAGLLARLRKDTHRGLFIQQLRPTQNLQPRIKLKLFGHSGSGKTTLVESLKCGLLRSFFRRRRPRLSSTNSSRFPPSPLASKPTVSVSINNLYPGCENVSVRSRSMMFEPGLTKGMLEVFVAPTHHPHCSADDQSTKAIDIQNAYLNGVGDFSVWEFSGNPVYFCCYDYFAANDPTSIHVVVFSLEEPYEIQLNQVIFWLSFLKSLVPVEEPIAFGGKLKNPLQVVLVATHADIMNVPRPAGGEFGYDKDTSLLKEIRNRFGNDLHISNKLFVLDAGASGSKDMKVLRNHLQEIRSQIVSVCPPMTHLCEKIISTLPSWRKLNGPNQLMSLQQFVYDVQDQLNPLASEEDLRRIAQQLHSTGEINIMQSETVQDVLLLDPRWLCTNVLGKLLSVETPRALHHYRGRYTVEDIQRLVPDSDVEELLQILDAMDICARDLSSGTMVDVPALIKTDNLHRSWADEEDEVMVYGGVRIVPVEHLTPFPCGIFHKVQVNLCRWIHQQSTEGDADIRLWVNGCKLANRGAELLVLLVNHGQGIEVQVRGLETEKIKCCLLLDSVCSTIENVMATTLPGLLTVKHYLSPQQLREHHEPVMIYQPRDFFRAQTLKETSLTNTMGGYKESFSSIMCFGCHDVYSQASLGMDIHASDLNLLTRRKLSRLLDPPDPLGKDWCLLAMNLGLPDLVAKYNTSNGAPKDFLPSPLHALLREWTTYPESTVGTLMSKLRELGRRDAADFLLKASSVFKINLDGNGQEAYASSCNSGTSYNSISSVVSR
# Chain of MAP kinase-activated protein kinase 3 (Homo sapiens) (Q16644 whole entry, looked up): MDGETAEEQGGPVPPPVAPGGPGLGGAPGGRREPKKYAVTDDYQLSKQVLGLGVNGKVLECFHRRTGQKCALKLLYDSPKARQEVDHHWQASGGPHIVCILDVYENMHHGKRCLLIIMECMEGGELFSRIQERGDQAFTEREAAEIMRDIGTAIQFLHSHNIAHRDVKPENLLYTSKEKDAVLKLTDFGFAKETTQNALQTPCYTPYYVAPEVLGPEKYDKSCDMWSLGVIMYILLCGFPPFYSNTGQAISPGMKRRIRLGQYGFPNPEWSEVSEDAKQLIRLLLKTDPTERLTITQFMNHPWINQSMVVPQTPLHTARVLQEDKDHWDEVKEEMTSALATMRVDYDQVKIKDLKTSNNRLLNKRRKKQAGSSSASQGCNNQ
# Chain of MAP kinase-activated protein kinase 2 (Homo sapiens) (P49137 whole entry, looked up): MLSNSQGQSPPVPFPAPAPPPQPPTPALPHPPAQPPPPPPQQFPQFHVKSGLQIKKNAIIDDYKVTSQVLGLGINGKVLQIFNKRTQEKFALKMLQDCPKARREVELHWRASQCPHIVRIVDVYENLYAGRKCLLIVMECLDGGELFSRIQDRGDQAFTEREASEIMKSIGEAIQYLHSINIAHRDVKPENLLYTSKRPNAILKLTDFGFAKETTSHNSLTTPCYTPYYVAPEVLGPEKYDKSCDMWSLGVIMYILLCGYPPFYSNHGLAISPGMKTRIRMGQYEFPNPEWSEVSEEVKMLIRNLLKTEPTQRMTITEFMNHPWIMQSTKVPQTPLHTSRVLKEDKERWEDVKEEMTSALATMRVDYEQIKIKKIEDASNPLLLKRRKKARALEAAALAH
# Chain of Calcium/calmodulin-dependent protein kinase type II subunit alpha (Homo sapiens) (Q9UQM7 whole entry): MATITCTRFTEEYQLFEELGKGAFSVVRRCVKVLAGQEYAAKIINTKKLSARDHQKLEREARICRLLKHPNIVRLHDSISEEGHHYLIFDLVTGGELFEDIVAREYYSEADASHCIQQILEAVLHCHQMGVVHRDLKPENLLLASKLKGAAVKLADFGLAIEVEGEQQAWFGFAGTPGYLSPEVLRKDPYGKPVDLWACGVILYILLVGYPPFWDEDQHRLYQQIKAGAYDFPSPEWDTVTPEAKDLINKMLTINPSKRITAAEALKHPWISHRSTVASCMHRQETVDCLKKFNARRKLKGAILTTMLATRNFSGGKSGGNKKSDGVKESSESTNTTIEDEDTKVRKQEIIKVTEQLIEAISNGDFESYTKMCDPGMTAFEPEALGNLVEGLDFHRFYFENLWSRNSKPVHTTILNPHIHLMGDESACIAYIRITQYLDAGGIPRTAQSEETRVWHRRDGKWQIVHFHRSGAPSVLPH
# Chain of Serine/threonine-protein kinase Chk2 (Homo sapiens) (O96017 whole entry): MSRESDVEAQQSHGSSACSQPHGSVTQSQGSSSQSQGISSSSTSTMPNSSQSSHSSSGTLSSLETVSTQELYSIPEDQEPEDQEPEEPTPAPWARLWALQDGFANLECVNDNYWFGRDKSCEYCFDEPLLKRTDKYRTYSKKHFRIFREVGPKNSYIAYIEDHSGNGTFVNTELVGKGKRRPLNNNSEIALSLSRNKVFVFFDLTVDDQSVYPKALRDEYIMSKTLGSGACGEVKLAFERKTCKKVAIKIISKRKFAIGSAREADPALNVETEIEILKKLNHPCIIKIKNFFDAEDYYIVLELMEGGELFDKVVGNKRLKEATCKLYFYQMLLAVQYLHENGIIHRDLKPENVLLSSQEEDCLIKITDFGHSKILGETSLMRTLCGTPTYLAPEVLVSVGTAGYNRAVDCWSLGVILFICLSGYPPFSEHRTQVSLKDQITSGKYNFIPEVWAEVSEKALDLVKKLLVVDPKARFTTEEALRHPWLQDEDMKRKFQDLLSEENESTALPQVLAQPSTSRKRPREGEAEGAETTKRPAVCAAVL
Compound,inhibition [1],inhibition [2],inhibition [3],inhibition [4],inhibition [5],inhibition [6],inhibition [7],inhibition [8],inhibition [9],inhibition [10],inhibition [11],inhibition [12],inhibition [13],inhibition [14],inhibition [15],inhibition [16],inhibition [17],inhibition [18],inhibition [19],inhibition [20]
CN(C)c1cc2c(Nc3ccc4nc(Cc5ccccc5)[nH]c4c3)ncnc2cn1,4.09%,4.46%,4.05%,1.47%,-2.01%,7.31%,6.99%,2.75%,9.92%,5.94%,7.51%,1.19%,1.22%,2.01%,2.85%,4.79%,4.13%,3.62%,5.59%,3.84%
Nc1ncnc2occ(-c3ccc(NC(=O)Nc4cccc(C(F)(F)F)c4)cc3)c12,1.03%,3.02%,2.75%,-0.91%,4.17%,6.67%,5.24%,3.95%,6.09%,8.33%,4.16%,0.41%,1.61%,3.79%,3.15%,9.11%,20.7%,3.95%,8.44%,3.75%
[O-][S+]1CCN(Cc2ccc(-c3ccc4ncnc(Nc5ccc(OCc6ccccc6)c(F)c5)c4c3)o2)CC1,2.39%,2.36%,2.19%,0.91%,0.5%,0.15%,3.65%,2.23%,7.61%,2.43%,3.11%,1.91%,3.92%,0.41%,0.42%,0.85%,3.94%,1.63%,2.55%,2.88%
NS(=O)(=O)c1ccc(N/N=C2\C(=O)Nc3ccc(C(=O)NCCc4c[nH]cn4)cc32)cc1,10.6%,8.76%,32.5%,0.01%,0.46%,4.59%,17.2%,4.59%,18.3%,4.26%,12.4%,1.45%,0.59%,2.48%,2.03%,3.95%,3.57%,16%,61.4%,8.6%
Cn1cc(C=C2C(=O)Nc3cccnc32)c2ccccc21,3.18%,2.44%,6.23%,0.47%,-0.07%,0.66%,7.2%,2.65%,15.6%,2.44%,7.28%,0.87%,3.71%,0.71%,1.83%,2.19%,5.11%,3.55%,9.52%,4.73%
CCn1c(-c2nonc2N)nc2ccncc21,6.48%,2.32%,4.41%,0.03%,1.1%,1.89%,0.17%,1.09%,1.49%,1.08%,2.7%,-2.35%,-1.48%,-0.18%,0.49%,0.85%,1.7%,0.76%,-0.05%,0.13%
Cc1cc(O)cc(C)c1/C=C/c1cncc(-c2nn[nH]n2)c1,3.79%,4.52%,4.7%,-0.07%,-1.05%,-7.2%,2.19%,3.38%,5.57%,3.16%,3.95%,-1.23%,-3.21%,2.39%,1.49%,6.11%,4.25%,4.55%,5.09%,5.87%
CCCN1CCC(Oc2cc(Nc3nc(Nc4cccc(F)c4C(N)=O)c4cc[nH]c4n3)c(OC)cc2Cl)CC1,4.06%,3.15%,16.5%,9.59%,31.1%,1.9%,3.67%,1.65%,33.6%,0.88%,16.8%,-2.33%,,-0.08%,-0.66%,10.3%,-0.67%,-1.22%,2.97%,-0.83%
O=C1NC(=O)C(c2ccccc2Cl)=C1Nc1cccc(O)c1,5.26%,3.96%,11.7%,0.91%,1.07%,-0.11%,1.92%,1.18%,2.39%,3.2%,3.55%,-0.07%,1.16%,1.27%,1.05%,1.45%,1.77%,1.97%,8.19%,1.72%
COc1ccc(-c2nn3ncccc3c2-c2ccnc(Nc3ccc(Cl)c(C(F)(F)F)c3)n2)cc1,0.35%,0.24%,-0.01%,-1.57%,-4.24%,-0.59%,-3.23%,1.35%,2.73%,1.96%,2.18%,1.74%,,1.23%,0.64%,4.41%,17.4%,2.21%,2.97%,-0.96%
CCn1c(-c2nonc2N)nc2c(C#CC(C)(C)O)nc(CN3CCCC3)cc21,0.03%,-0.33%,1.82%,-3.55%,1.55%,,-2.45%,-1.49%,0.49%,0.05%,-0.31%,6.66%,-1.42%,-0.49%,-0.42%,-1.48%,-0.59%,4.99%,12%,4.42%
Nc1nc(-c2ccc3c(c2)C(=Cc2cc(Br)c(O)c(Br)c2)C(=O)N3)cs1,-3.05%,-2.31%,-1.31%,-0.65%,-2.75%,3.04%,1.34%,-2.92%,0.55%,0.32%,-4.53%,-3.76%,-0.78%,-1.56%,-1.55%,-1.77%,-1.51%,0.42%,1.58%,-0.72%
NCc1ccc(-c2nc(-c3ccc(Cl)c(O)c3)c(-c3ccncc3)[nH]2)cc1,2.11%,-0.18%,2.12%,0.6%,0.53%,-0.88%,2.53%,-0.52%,0.67%,0.81%,1.16%,3.34%,5.14%,-0.41%,-0.56%,15.5%,30.9%,2.03%,2.6%,0.33%
